# Assay results from PubChem BioAssay (NCATS).
# Where “and” joins values, the source holds several entries; their conditions need not be identical. Equal values may be shown once. Inconclusive results are not listed. A call without a number means that no potency is given here. A number with no mark means an inactive call. Calls of active or inactive are those of the source. The call rests on the fitted dose curve; in most records, active means well fitted curve in the direction sought with a large enough effect; inconclusive means small, poorly fitted or top-dose-only effect, or another doubt; inactive means no such curve, though single readings can be large; an effect the other way counts as inactive or inconclusive. Numbered stars: 1 amine (or outer) side, 2 acyl side, 3 side chain; on linkers, the order of the positions; unused ones are H or OH. Bridge positions count the residues as written; N and C are the ends. Square brackets hold non-standard residues; d marks the D form. Peptide text beside a SMILES is read from it. * marks the point of attachment. ξ: configuration not given here. ξhTyr(3S-OH,4S-OH,3'-OSO3H) = NC(C(=O)O)[C@H](O)[C@@H](O)c1ccc(O)c(OS(=O)(=O)O)c1; Orn(4R-OH,5R-OH) = O=C([C@H](C[C@@H](O)[C@@H](O)N[*:3])N[*:1])[*:2]; X6 = CCCCCOc1ccc(-c2cc(-c3ccc(C(=O)*)cc3)no2)cc1; X7 = C[C@H]1CN([*:1])C(C(=O)[*:2])[C@H]1O; ξGln(3R-OH) = NC(=O)C[C@@H](O)C(N)C(=O)O; ξPro(4R-OH) = O=C(O)C1C[C@@H](O)CN1; ξThr(3R) = C[C@@H](O)C(N)C(=O)O; pGlu = O=C1CC[C@@H](C(=O)O)N1; Thz = O=C(O)[C@@H]1CSCN1
# Tests used:
# [1] = molecular target: Cellular tumor antigen p53 (Homo sapiens) (UniProt P04637); assay: Primary qHTS for small molecule compounds that upregulate eGFP-tagged delta133p53alpha (in N-terminal) cells. (AID 2060322); settings: NCI-H358 eGFP-delta133p53alpha fluorescence, 24 h; activation: hits give high values; further: nearly all actives have a fitted effect of over 75% in size; further: potency means the concentration at half of the fitted maximal effect; on activation: series mostly up to about 56 µM
# Method in brief: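 NCI-H358 cells pre-induced 24 h with 10 ng/ml doxycycline to express N-terminal eGFP-delta133p53alpha, then dosed 24 h at 37C without doxycycline; fixed, Hoechst-stained, GFP intensity by laser scanning cytometry, normalized to DMSO (0%) and 57.5 uM 5-azacytidine (100%).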
# [2] = molecular target: Aldehyde dehydrogenase, mitochondrial (Homo sapiens) (UniProt P05091); assay: qHTS for Inhibitors of the Aldehyde Dehydrogenase Family (ALDH2) Primary screen (AID 2061308); further: nearly all actives have a fitted effect of over 55% in size
# [3] = molecular target: Retinaldehyde dehydrogenase 3 (Homo sapiens) (UniProt P47895); assay: qHTS for Inhibitors of the Aldehyde Dehydrogenase Family (ALDH1A3) Validation screen (AID 2061312); further: nearly all actives have a fitted effect of over 45% in size; further: potency means the concentration at half of the fitted maximal effect
# [4] = molecular target: Retinaldehyde dehydrogenase 3 (Homo sapiens) (UniProt P47895); assay: qHTS for Inhibitors of the Aldehyde Dehydrogenase Family (ALDH1A3) Primary screen (AID 2061315)
# Sequence of Cellular tumor antigen p53 (Homo sapiens) (P04637 whole entry, looked up): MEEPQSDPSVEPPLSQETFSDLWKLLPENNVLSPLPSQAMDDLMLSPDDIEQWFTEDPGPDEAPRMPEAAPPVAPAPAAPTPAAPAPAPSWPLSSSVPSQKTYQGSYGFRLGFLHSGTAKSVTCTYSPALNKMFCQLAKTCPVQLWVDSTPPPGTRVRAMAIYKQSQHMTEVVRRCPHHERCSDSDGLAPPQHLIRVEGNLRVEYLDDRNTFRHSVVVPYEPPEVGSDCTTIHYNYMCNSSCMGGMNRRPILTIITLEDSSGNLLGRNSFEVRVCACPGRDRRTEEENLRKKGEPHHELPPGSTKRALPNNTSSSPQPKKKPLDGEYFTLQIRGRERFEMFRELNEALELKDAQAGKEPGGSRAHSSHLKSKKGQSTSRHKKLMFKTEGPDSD
SMILES,activation [1],Potency [2],Potency [3],Potency [4],"activity change, negative = inhibition [2]","activity change, negative = inhibition [3]","activity change, negative = inhibition [4]",Potency [1]
CC(C)(C)C1CCN(C(=O)n2ncc(C(O)(c3ccccc3)c3ccccc3)n2)CC1,6.21%,inactive,inactive,inactive,,,,
CN(C)C(=O)NC1CCC(CCN2CCN(c3cccc(Cl)c3Cl)CC2)CC1 (stereo not drawn),-1.91%,,,,8.14% [at 11.2 µM],7.05% [at 20.1 µM],-11.6% [at 11.2 µM],
CCCCS(=O)(=O)NC(Cc1ccc(OCCCCC2CCNCC2)cc1)C(=O)O (stereo not drawn),12.9%,inactive,inactive,inactive,,,,
Cn1c2ccc(NC(=O)c3ccccc3)cc2c(=O)n2nc(C(=O)O)cc12,8.59%,inactive,inactive,inactive,,,,
Cc1ccc(N2CCN(CCC3NC(=O)c4ccccc43)CC2)cc1C (stereo not drawn),-7.16%,inactive,inactive,inactive,,,,
Cc1cc(C(=O)N2CCCCc3ccccc32)ccc1CNC(=O)N1CCC[C@H]1C(=O)N(C)C,4.3%,inactive,inactive,inactive,,,,
CC(C)Nc1nc(Nc2ccccc2)nc(-c2ccccc2)n1,2.39%,inactive,inactive,inactive,,,,
CC1(C)CCC(C)(C)c2cc(C#Cc3ccc(C(=O)O)cc3)ccc21,-5.25%,inactive,inactive,inactive,,,,
CC(C)(O)c1ccccc1CC[C@@H](SCC1(CC(=O)O)CC1)c1cccc(/C=C/c2ccc3ccc(Cl)cc3n2)c1,-15.3% and -1.91%,inactive,inactive,inactive,,,,
COc1ccc(N2CCN(CCCNC(=O)Cn3c(=O)c4cccn4c4c(C)ccnc43)CC2)cc1,0.477%,inactive,inactive,inactive,,,,
FC(F)(F)c1ccccc1-c1cc(C(F)(F)F)c2nc(C3=NOC4(CCCCC4)C3)[nH]c2c1,15.3%,inactive,inactive,inactive,,,,
CCc1ccc(-c2nc(CSCC(=O)NCCc3ccccc3)c(C)o2)cc1,-12.9%,inactive,inactive,inactive,,,,
O=C(c1c2ccccc2cc2ccccc12)N1CCC(N2CCC[C@@H](C(=O)N3CCOCC3)C2)CC1,-1.91%,inactive,inactive,inactive,,,,
COc1ccc(C(=O)n2c(C)c(Cc3cccc(O[C@@H](C)C(=O)O)c3)c3cc(OC(F)(F)F)ccc32)cc1,-3.82%,inactive,inactive,inactive,,,,
CC(Cc1cc2c(c(C(N)=O)c1)N(CCCO)CC2)NCCOc1ccccc1OCC(F)(F)F (stereo not drawn),5.25%,inactive,inactive,inactive,,,,
CCC(C)n1cc(C)c2c(C(=O)NCc3c(C)cc(C)[nH]c3=O)cc(-c3ccc(N4CCNCC4)nc3)cc21 (stereo not drawn),-3.34%,inactive,inactive,inactive,,,,
CCCC(C(=O)O)c1c(C)nc2ccc(Cl)cc2c1-c1ccccc1 (stereo not drawn),-1.91%,inactive,inactive,inactive,,,,
Cn1cc(S(=O)(=O)c2ccc(Cl)cc2)c2cccc(N3CCNCC3)c21,3.34%,inactive,inactive,inactive,,,,
C[C@@H]1O[C@@H](O[C@H]2[C@H](Oc3cc(O)c(C(=O)CCc4ccc(O)cc4)c(O)c3)O[C@H](CO)[C@@H](O)[C@@H]2O)[C@H](O)[C@H](O)[C@H]1O,-10.5%,inactive,inactive,inactive,,,,

SMILES,activation [1],Potency [2],Potency [3],Potency [4],"activity change, negative = inhibition [2]","activity change, negative = inhibition [3]","activity change, negative = inhibition [4]",Potency [1]
COc1cc(Br)c(Nc2nc(-c3c(C)nc4ncccn34)cs2)c(Br)c1,14.8%,inactive,inactive,inactive,,,,
COc1ccc(C(=O)N(CCC(C)C)Cc2nc(C)c(C)n2Cc2ccccc2C)c(OC)c1,11.5%,inactive,inactive,inactive,,,,
Cc1ccc2nc(N)[nH]c(=O)c2c1Sc1ccncc1,-10% and -17.7%,inactive,7.94 µM (active),inactive,,,,
CS(=O)(=O)c1ccccc1N1CCN(c2nc3c(c(=O)[nH]2)CSCC3)CC1,11.5%,inactive,inactive,inactive,,,,
CC(C)[N+]1(C)C2CCC1CC(OC(=O)C(CO)c1ccccc1)C2 (stereo not drawn),3.82%,inactive,inactive,inactive,,,,
OC1CCC(Nc2nc(-c3ccccc3)nc3[nH]ccc23)CC1 (stereo not drawn),-8.11%,inactive,inactive,inactive,,,,
O=C1CSc2ccccc2N1Cc1cccc(C(F)(F)F)c1,3.34%,inactive,inactive,inactive,,,,
CC(C)(C[C@@](O)(Cc1cc2ccncc2[nH]1)C(F)(F)F)c1cc(F)ccc1O,13.4%,inactive,inactive,inactive,,,,
CC(C)C(=O)c1cn(CC(=O)COc2ccc(Oc3ccccc3)cc2)c2ccc(C(=O)O)cc12,6.68%,inactive,inactive,inactive,,,,
Oc1ccccc1-c1cc(-c2ccccc2F)[nH]n1,-12.9%,inactive,inactive,inactive,,,,
CCN=C1N[C@@H]2[C@@H](O)[C@H](O)[C@@H](CO)O[C@@H]2S1,1.43%,inactive,inactive,inactive,,,,
CCOC(=O)CCN(C(=O)c1ccc2c(c1)nc(CNc1ccc(C(=N)N)cc1)n2C)c1ccccn1,-4.77%,inactive,inactive,inactive,,,,
"CCCCCOc1ccc(-c2cc(-c3ccc(C(=O)N[C@H]4C[C@@H](O)[C@@H](O)NC(=O)C5[C@@H](O)[C@@H](C)CN5C(=O)C([C@H](O)CC(N)=O)NC(=O)C([C@H](O)[C@@H](O)c5ccc(O)c(OS(=O)(=O)O)c5)NC(=O)C5C[C@@H](O)CN5C(=O)C([C@@H](C)O)NC4=O)cc3)no2)cc1 (stereo partly drawn) (X6-[Orn(4R-OH,5R-OH)][ξThr(3R)][ξPro(4R-OH)][ξhTyr(3S-OH,4S-OH,3'-OSO3H)][ξGln(3R-OH)][X7]; lactam 1-C)",-0.955%,inactive,inactive,inactive,,,,
COc1ccccc1Oc1c(NS(=O)(=O)c2ccc(C)cn2)nc(-c2ccncc2)nc1OC,20%,inactive,inactive,inactive,,,,
O=C1CC[C@@H](C(=O)N2CSC[C@H]2C(=O)O)N1 ([pGlu]-[Thz]-OH),1.43%,inactive,inactive,inactive,,,,
CN1CCN(C2=Nc3ccccc3Nc3ccc(Cl)cc32)CC1,8.59%,inactive,inactive,inactive,,,,
CC1CC(OC(=O)C(O)c2ccccc2)CC(C)(C)C1 (stereo not drawn),1.43%,inactive,inactive,inactive,,,,
CCNC(=O)N1CCCN(c2ccc(C(=O)NCCc3ccc(Cl)cc3Cl)cc2NC(=O)c2cccc(Cl)c2)CC1,1.91%,inactive,inactive,inactive,,,,
O=C(Nc1ccc(F)cc1)N1CCc2ccccc2C1c1ccc(C(F)(F)F)cc1 (stereo not drawn),13.4%,inactive,inactive,inactive,,,,

SMILES,activation [1],Potency [2],Potency [3],Potency [4],"activity change, negative = inhibition [2]","activity change, negative = inhibition [3]","activity change, negative = inhibition [4]",Potency [1]
O=C(NCCCN1CCC2(CC1)OCc1ccccc12)[C@H]1CCCN1Cc1ccccc1,0.477%,inactive,inactive,inactive,,,,
CC1=C(/C=C/C(C)=C\C=C\C(C)=C/C(=O)O)C(C)(C)CCC1,11.5%,inactive,inactive,inactive,,,,
NCc1c[nH]c(=S)n1C1CCc2c(F)cc(F)cc2C1 (stereo not drawn),-0.477%,inactive,inactive,inactive,,,,
c1ccc(-c2csc(N3CCOCC3)n2)cc1,-7.16%,inactive,inactive,inactive,,,,
Cc1ccnc(NC(=O)C(C)c2cccc(C(=O)c3ccccc3)c2)c1 (stereo not drawn),-19.6%,inactive,inactive,inactive,,,,
CN1CCN(c2nc(-c3ccc(C(=O)NC4(C(=O)NCC#N)CCCCC4)cc3)cs2)CC1,-19.1%,inactive,inactive,inactive,,,,
CC1=C(C(=O)Nc2cc(Cl)ccc2Cl)C(c2ccco2)C2=C(CCCC2=O)N1 (stereo not drawn),17.7%,inactive,inactive,inactive,,,,
C=C1CCN([C@H](C)[C@](O)(Cn2cncn2)c2ccc(F)cc2F)CC1,-19.1%,inactive,inactive,inactive,,,,
CC1CCN(c2cc(NC(=O)c3ccccc3)ncn2)CC1,22.4%,inactive,inactive,inactive,,,,
CC1(C)Oc2ncnc(N)c2N=C1c1ccc(C23CCC(CC(=O)O)(CC2)CC3)cc1,-11.9%,inactive,inactive,inactive,,,,
O=C(O)CCc1ccc(NCc2cccc3c2CCCN3CCOc2ccccc2)cc1F,2.39%,inactive,inactive,inactive,,,,
C=CC(=O)N1CCN(C(=O)c2cc(-c3cc(Cl)ccc3Cl)c(Cl)cc2OC)CC1,-7.64%,inactive,inactive,inactive,,,,
O=C(Nc1cc(-c2ccccc2)nn1-c1ccccc1)c1ccc([N+](=O)[O-])cc1,-11%,inactive,inactive,inactive,,,,
COc1ccc(-c2csc(NC(=O)[C@H]3CCCCN3S(=O)(=O)c3ccc(C)cc3)n2)cc1,-8.59%,inactive,inactive,inactive,,,,
COc1ccc2[nH]c3c(-c4cccc5ccccc45)nccc3c2c1,,inactive,inactive,inactive,,,,26.9 µM (active)
Nc1ncnc2c1ncn2[C@H]1CCCO1,-5.73%,inactive,inactive,inactive,,,,
COc1cc2c(Nc3cc(F)c(Cl)c(Cl)c3)ncnc2cc1OCC1CCCN(C)CCC1,,inactive,inactive,inactive,,,,23.9 µM (active)
CC(NCCCc1cccc(C(F)(F)F)c1)c1cccc2ccccc12 (stereo not drawn),-2.86%,inactive,inactive,inactive,,,,
CCN(CC)CCCS(=O)(=O)N[C@H](CCc1ccccc1)c1nc(Cc2ccc(Br)cc2)no1,7.64%,inactive,inactive,inactive,,,,
